Data published in PMC11006913.
Positions count from the first letter of the chain named.

Key:
Assay in all cases: PBM; 200 nM protein, PBS
Conditions in all cases: dsDNA, one strand shown
HOXB4 [1] = molecular target: HOXB4 (Homo sapiens, UniProt P17483 148-234)
CRX [2] = molecular target: CRX (Homo sapiens, UniProt O43186 26-111)
HOXA4 [3] = molecular target: HOXA4 (Homo sapiens, UniProt Q00056 201-287, W262R)
HOXA2 [4] = molecular target: HOXA2 (Homo sapiens, UniProt O43364 129-215, R185T)
HOXA4 [5] = molecular target: HOXA4 (Homo sapiens, UniProt Q00056 201-287, R217L)
HOXB4 [6] = molecular target: HOXB4 (Homo sapiens, UniProt P17483 148-234, V174I)
CRX [7] = molecular target: CRX (Homo sapiens, UniProt O43186 26-111, E42D)
HOXA2 [8] = molecular target: HOXA2 (Homo sapiens, UniProt O43364 129-215, R185K)
HOXA4 [9] = molecular target: HOXA4 (Homo sapiens, UniProt Q00056 201-287)
VAX1 [10] = molecular target: VAX1 (Homo sapiens, UniProt Q5SQQ9 86-172)
VAX1 [11] = molecular target: VAX1 (Homo sapiens, UniProt Q5SQQ9 86-172, T142I)
HOXA2 [12] = molecular target: HOXA2 (Homo sapiens, UniProt O43364 129-215, Y150S)
CRX [13] = molecular target: CRX (Homo sapiens, UniProt O43186 26-111, R41L)
HOXA4 [14] = molecular target: HOXA4 (Homo sapiens, UniProt Q00056 201-287, W262F)
HOXA2 [15] = molecular target: HOXA2 (Homo sapiens, UniProt O43364 129-215)
VAX1 [16] = molecular target: VAX1 (Homo sapiens, UniProt Q5SQQ9 86-172, K157R)
SHOX [17] = molecular target: SHOX (Homo sapiens, UniProt O15266 103-189)
HOXB9 = HOXB9 (Homo sapiens, UniProt P17482 171-250, T197M)
ALX4 [18] = molecular target: ALX4 (Homo sapiens, UniProt Q9H161 200-286)
PAX4 [19] = molecular target: T1, PAX4 (Homo sapiens, UniProt O43316 9-242, R200K)
T1 sequence: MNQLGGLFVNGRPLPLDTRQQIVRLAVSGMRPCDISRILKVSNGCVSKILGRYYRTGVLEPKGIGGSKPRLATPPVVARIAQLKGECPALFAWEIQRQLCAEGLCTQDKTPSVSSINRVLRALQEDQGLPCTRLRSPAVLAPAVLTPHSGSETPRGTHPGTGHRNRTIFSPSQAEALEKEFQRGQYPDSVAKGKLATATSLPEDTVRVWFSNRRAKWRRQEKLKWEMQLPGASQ

PRRX1 [20] = molecular target: PRRX1 (Homo sapiens, UniProt P54821 80-166, F113S)
PAX4 [21] = molecular target: T2, PAX4 (Homo sapiens, UniProt O43316 9-242)
T2 sequence: T1 sequence with K192R

ALX4 [22] = molecular target: ALX4 (Homo sapiens, UniProt Q9H161 200-286, Q225E)
ALX1 [23] = molecular target: ALX1 (Homo sapiens, UniProt Q15699 118-204, L144V)
ALX3 [24] = molecular target: ALX3 (Homo sapiens, UniProt O95076 139-225, N203Q)
PAX4 [25] = molecular target: T3, PAX4 (Homo sapiens, UniProt O43316 9-242, R200Q)
T3 sequence: T1 sequence with K192Q

SHOX [26] = molecular target: SHOX (Homo sapiens, UniProt O15266 103-189, R173C)
ALX1 [27] = molecular target: ALX1 (Homo sapiens, UniProt Q15699 118-204, L144R)
PAX4 [28] = molecular target: T4, PAX4 (Homo sapiens, UniProt O43316 9-242, F177V)
T4 sequence: T1 sequence with F169V, K192R

ALX3 [29] = molecular target: ALX3 (Homo sapiens, UniProt O95076 139-225)
PAX4 [30] = molecular target: T5, PAX4 (Homo sapiens, UniProt O43316 9-242, F177Y)
T5 sequence: T1 sequence with F169Y, K192R

PROP1 [31] = molecular target: PROP1 (Homo sapiens, UniProt O75360 56-141)
PROP1 [32] = molecular target: PROP1 (Homo sapiens, UniProt O75360 56-141, R99H)
ALX3 [33] = molecular target: ALX3 (Homo sapiens, UniProt O95076 139-225, L168Q)
HESX1 [34] = molecular target: HESX1 (Homo sapiens, UniProt Q9UBX0 95-180, P111T)
ALX3 [35] = molecular target: ALX3 (Homo sapiens, UniProt O95076 139-225, L168V)
PROP1 [36] = molecular target: PROP1 (Homo sapiens, UniProt O75360 56-141, F88S)
PAX4 [37] = molecular target: T6, PAX4 (Homo sapiens, UniProt O43316 9-242, R227W)
T6 sequence: T1 sequence with K192R, R219W

ALX1 [38] = molecular target: ALX1 (Homo sapiens, UniProt Q15699 118-204)
ALX3 [39] = molecular target: ALX3 (Homo sapiens, UniProt O95076 139-225, N203S)
PRRX1 [40] = molecular target: PRRX1 (Homo sapiens, UniProt P54821 80-166)
HESX1 [41] = molecular target: HESX1 (Homo sapiens, UniProt Q9UBX0 95-180, R165K)
HESX1 [42] = molecular target: HESX1 (Homo sapiens, UniProt Q9UBX0 95-180)
HESX1 [43] = molecular target: HESX1 (Homo sapiens, UniProt Q9UBX0 95-180, F115L)
Chain of HESX1 (Homo sapiens, UniProt Q9UBX0 95-180, F115L) (Q9UBX0 95-180 F115L): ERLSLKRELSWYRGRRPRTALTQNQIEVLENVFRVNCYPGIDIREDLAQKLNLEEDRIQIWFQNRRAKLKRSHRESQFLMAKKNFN

Chain of HESX1 (Homo sapiens, UniProt Q9UBX0 95-180, P111T) (Q9UBX0 95-180 P111T): as the sequence (Q9UBX0 95-180 F115L) above, with P17T, L21F counted along it
Chain of HESX1 (Homo sapiens, UniProt Q9UBX0 95-180) (Q9UBX0 95-180): as the sequence (Q9UBX0 95-180 F115L) above, with L21F counted along it
Chain of HESX1 (Homo sapiens, UniProt Q9UBX0 95-180, R165K) (Q9UBX0 95-180 R165K): as the sequence (Q9UBX0 95-180 F115L) above, with L21F, R71K counted along it
Chain of PRRX1 (Homo sapiens, UniProt P54821 80-166) (P54821 80-166): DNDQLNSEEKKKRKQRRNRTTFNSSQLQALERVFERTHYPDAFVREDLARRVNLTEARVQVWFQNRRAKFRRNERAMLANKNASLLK
Chain of VAX1 (Homo sapiens, UniProt Q5SQQ9 86-172) (Q5SQQ9 86-172): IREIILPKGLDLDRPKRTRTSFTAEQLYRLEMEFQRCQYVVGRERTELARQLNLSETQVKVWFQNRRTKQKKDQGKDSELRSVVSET
Chain of HOXB4 (Homo sapiens, UniProt P17483 148-234, V174I) (P17483 148-234 V174I): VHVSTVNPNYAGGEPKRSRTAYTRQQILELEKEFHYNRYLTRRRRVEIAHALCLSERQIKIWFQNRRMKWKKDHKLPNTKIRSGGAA
Chain of VAX1 (Homo sapiens, UniProt Q5SQQ9 86-172, K157R) (Q5SQQ9 86-172 K157R): as the sequence (Q5SQQ9 86-172) above, with K72R counted along it
Chain of HOXB4 (Homo sapiens, UniProt P17483 148-234) (P17483 148-234): as the sequence (P17483 148-234 V174I) above, with I27V counted along it
Chain of VAX1 (Homo sapiens, UniProt Q5SQQ9 86-172, T142I) (Q5SQQ9 86-172 T142I): as the sequence (Q5SQQ9 86-172) above, with T57I counted along it
Chain of HOXA2 (Homo sapiens, UniProt O43364 129-215, Y150S) (O43364 129-215 Y150S): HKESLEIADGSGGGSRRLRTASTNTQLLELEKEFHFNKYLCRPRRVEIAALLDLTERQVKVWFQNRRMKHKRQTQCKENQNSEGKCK
Chain of CRX (Homo sapiens, UniProt O43186 26-111, E42D) (O43186 26-111 E42D): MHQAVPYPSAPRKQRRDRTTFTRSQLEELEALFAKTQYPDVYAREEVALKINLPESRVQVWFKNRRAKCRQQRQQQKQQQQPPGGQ
Chain of HOXA4 (Homo sapiens, UniProt Q00056 201-287, W262R) (Q00056 201-287 W262R): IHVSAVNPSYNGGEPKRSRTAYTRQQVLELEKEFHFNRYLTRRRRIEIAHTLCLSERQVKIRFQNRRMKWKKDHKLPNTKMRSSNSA
Chain of ALX3 (Homo sapiens, UniProt O95076 139-225, L168Q) (O95076 139-225 L168Q): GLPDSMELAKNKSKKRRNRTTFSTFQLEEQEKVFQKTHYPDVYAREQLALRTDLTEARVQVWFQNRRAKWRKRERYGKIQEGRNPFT
Chain of ALX1 (Homo sapiens, UniProt Q15699 118-204, L144V) (Q15699 118-204 L144V): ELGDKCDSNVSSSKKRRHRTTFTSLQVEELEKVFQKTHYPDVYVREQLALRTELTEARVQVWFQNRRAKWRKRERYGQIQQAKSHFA
Chain of SHOX (Homo sapiens, UniProt O15266 103-189) (O15266 103-189): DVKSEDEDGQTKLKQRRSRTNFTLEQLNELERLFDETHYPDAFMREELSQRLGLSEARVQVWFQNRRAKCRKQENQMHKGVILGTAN
Chain of HOXA2 (Homo sapiens, UniProt O43364 129-215, R185K) (O43364 129-215 R185K): as the sequence (O43364 129-215 Y150S) above, with S22Y, R57K counted along it
Chain of ALX4 (Homo sapiens, UniProt Q9H161 200-286) (Q9H161 200-286): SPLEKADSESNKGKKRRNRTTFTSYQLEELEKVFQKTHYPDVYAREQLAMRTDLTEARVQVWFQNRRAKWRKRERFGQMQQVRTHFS
Chain of PROP1 (Homo sapiens, UniProt O75360 56-141) (O75360 56-141): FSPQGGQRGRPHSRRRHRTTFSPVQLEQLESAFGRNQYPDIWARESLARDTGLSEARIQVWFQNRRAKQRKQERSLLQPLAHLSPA
Chain of HOXA4 (Homo sapiens, UniProt Q00056 201-287, W262F) (Q00056 201-287 W262F): as the sequence (Q00056 201-287 W262R) above, with R62F counted along it
Chain of CRX (Homo sapiens, UniProt O43186 26-111, R41L) (O43186 26-111 R41L): as the sequence (O43186 26-111 E42D) above, with R16L, D17E counted along it
Chain of PROP1 (Homo sapiens, UniProt O75360 56-141, R99H) (O75360 56-141 R99H): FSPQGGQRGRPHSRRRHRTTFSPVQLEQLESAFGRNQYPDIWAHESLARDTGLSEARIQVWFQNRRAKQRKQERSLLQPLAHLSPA
Chain of HOXA4 (Homo sapiens, UniProt Q00056 201-287) (Q00056 201-287): as the sequence (Q00056 201-287 W262R) above, with R62W counted along it
Chain of ALX4 (Homo sapiens, UniProt Q9H161 200-286, Q225E) (Q9H161 200-286 Q225E): as the sequence (Q9H161 200-286) above, with Q26E counted along it
Chain of CRX (Homo sapiens, UniProt O43186 26-111) (O43186 26-111): as the sequence (O43186 26-111 E42D) above, with D17E counted along it
Chain of HOXA2 (Homo sapiens, UniProt O43364 129-215, R185T) (O43364 129-215 R185T): as the sequence (O43364 129-215 Y150S) above, with S22Y, R57T counted along it
Chain of ALX1 (Homo sapiens, UniProt Q15699 118-204, L144R) (Q15699 118-204 L144R): as the sequence (Q15699 118-204 L144V) above, with V27R counted along it
Chain of ALX3 (Homo sapiens, UniProt O95076 139-225, N203S) (O95076 139-225 N203S): as the sequence (O95076 139-225 L168Q) above, with Q30L, N65S counted along it
Chain of SHOX (Homo sapiens, UniProt O15266 103-189, R173C) (O15266 103-189 R173C): as the sequence (O15266 103-189) above, with R71C counted along it
Chain of PROP1 (Homo sapiens, UniProt O75360 56-141, F88S) (O75360 56-141 F88S): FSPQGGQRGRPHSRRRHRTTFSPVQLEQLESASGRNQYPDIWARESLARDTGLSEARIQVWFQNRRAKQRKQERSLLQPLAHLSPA
Chain of PRRX1 (Homo sapiens, UniProt P54821 80-166, F113S) (P54821 80-166 F113S): as the sequence (P54821 80-166) above, with F34S counted along it
Chain of ALX1 (Homo sapiens, UniProt Q15699 118-204) (Q15699 118-204): as the sequence (Q15699 118-204 L144V) above, with V27L counted along it
Chain of HOXA4 (Homo sapiens, UniProt Q00056 201-287, R217L) (Q00056 201-287 R217L): as the sequence (Q00056 201-287 W262R) above, with R17L, R62W counted along it
Chain of HOXA2 (Homo sapiens, UniProt O43364 129-215) (O43364 129-215): as the sequence (O43364 129-215 Y150S) above, with S22Y counted along it
Chain of ALX3 (Homo sapiens, UniProt O95076 139-225, N203Q) (O95076 139-225 N203Q): as the sequence (O95076 139-225 L168Q) above, with Q30L, N65Q counted along it
Chain of ALX3 (Homo sapiens, UniProt O95076 139-225) (O95076 139-225): as the sequence (O95076 139-225 L168Q) above, with Q30L counted along it
Chain of ALX3 (Homo sapiens, UniProt O95076 139-225, L168V) (O95076 139-225 L168V): as the sequence (O95076 139-225 L168Q) above, with Q30V counted along it
Chain of HOXB9 (P17482 171-250 T197M): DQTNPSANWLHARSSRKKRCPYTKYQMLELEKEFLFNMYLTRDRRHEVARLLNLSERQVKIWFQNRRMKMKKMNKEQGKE

GATCATTA
binding signal (HOXB4 [1]): 13.4 upbm affinity estimate (log intensity, higher = more binding, comparable within an allelic series)
binding signal (CRX [2]): 10.8 upbm affinity estimate (log intensity, higher = more binding, comparable within an allelic series)
binding signal (HOXA4 [3]): 10.5 upbm affinity estimate (log intensity, higher = more binding, comparable within an allelic series)
binding signal (HOXA2 [4]): 12.5 upbm affinity estimate (log intensity, higher = more binding, comparable within an allelic series)
binding signal (HOXA4 [5]): 12.4 upbm affinity estimate (log intensity, higher = more binding, comparable within an allelic series)
binding signal (HOXB4 [6]): 14.1 upbm affinity estimate (log intensity, higher = more binding, comparable within an allelic series)
binding signal (CRX [7]): 10.7 upbm affinity estimate (log intensity, higher = more binding, comparable within an allelic series)
binding signal (HOXA2 [8]): 13.3 upbm affinity estimate (log intensity, higher = more binding, comparable within an allelic series)
binding signal (HOXA4 [9]): 14.1 upbm affinity estimate (log intensity, higher = more binding, comparable within an allelic series)
binding signal (VAX1 [10]): 13 upbm affinity estimate (log intensity, higher = more binding, comparable within an allelic series)
binding signal (VAX1 [11]): 13.1 upbm affinity estimate (log intensity, higher = more binding, comparable within an allelic series)
binding signal (HOXA2 [12]): 10.9 upbm affinity estimate (log intensity, higher = more binding, comparable within an allelic series)
binding signal (CRX [13]): 10.4 upbm affinity estimate (log intensity, higher = more binding, comparable within an allelic series)
binding signal (HOXA4 [14]): 11.9 upbm affinity estimate (log intensity, higher = more binding, comparable within an allelic series)
binding signal (HOXA2 [15]): 12.6 upbm affinity estimate (log intensity, higher = more binding, comparable within an allelic series)
binding signal (VAX1 [16]): 13 upbm affinity estimate (log intensity, higher = more binding, comparable within an allelic series)

TAAATTAA
binding signal (HOXB4 [1]): 12.9 upbm affinity estimate (log intensity, higher = more binding, comparable within an allelic series)
binding signal (SHOX [17]): 11.8 upbm affinity estimate (log intensity, higher = more binding, comparable within an allelic series)
binding signal (HOXB9): 9.99 upbm affinity estimate (log intensity, higher = more binding, comparable within an allelic series)
binding signal (ALX4 [18]): 13.9 upbm affinity estimate (log intensity, higher = more binding, comparable within an allelic series)
binding signal (PAX4 [19]): 11.8 upbm affinity estimate (log intensity, higher = more binding, comparable within an allelic series)
binding signal (PRRX1 [20]): 11.2 upbm affinity estimate (log intensity, higher = more binding, comparable within an allelic series)
binding signal (PAX4 [21]): 12.3 upbm affinity estimate (log intensity, higher = more binding, comparable within an allelic series)
binding signal (ALX4 [22]): 13.1 upbm affinity estimate (log intensity, higher = more binding, comparable within an allelic series)
binding signal (HOXB4 [6]): 13.6 upbm affinity estimate (log intensity, higher = more binding, comparable within an allelic series)
binding signal (ALX1 [23]): 11.8 upbm affinity estimate (log intensity, higher = more binding, comparable within an allelic series)
binding signal (ALX3 [24]): 8.53 upbm affinity estimate (log intensity, higher = more binding, comparable within an allelic series)
binding signal (PAX4 [25]): 12 upbm affinity estimate (log intensity, higher = more binding, comparable within an allelic series)
binding signal (SHOX [26]): 9.24 upbm affinity estimate (log intensity, higher = more binding, comparable within an allelic series)
binding signal (ALX1 [27]): 11.5 upbm affinity estimate (log intensity, higher = more binding, comparable within an allelic series)
binding signal (PAX4 [28]): 10.6 upbm affinity estimate (log intensity, higher = more binding, comparable within an allelic series)
binding signal (ALX3 [29]): 12.4 upbm affinity estimate (log intensity, higher = more binding, comparable within an allelic series)
binding signal (PAX4 [30]): 11 upbm affinity estimate (log intensity, higher = more binding, comparable within an allelic series)
binding signal (PROP1 [31]): 11.2 upbm affinity estimate (log intensity, higher = more binding, comparable within an allelic series)
binding signal (PROP1 [32]): 11 upbm affinity estimate (log intensity, higher = more binding, comparable within an allelic series)
binding signal (VAX1 [10]): 12.6 upbm affinity estimate (log intensity, higher = more binding, comparable within an allelic series)
binding signal (ALX3 [33]): 10.4 upbm affinity estimate (log intensity, higher = more binding, comparable within an allelic series)
binding signal (HESX1 [34]): 10.1 upbm affinity estimate (log intensity, higher = more binding, comparable within an allelic series)
binding signal (ALX3 [35]): 9.89 upbm affinity estimate (log intensity, higher = more binding, comparable within an allelic series)
binding signal (PROP1 [36]): 7.74 upbm affinity estimate (log intensity, higher = more binding, comparable within an allelic series)
binding signal (VAX1 [11]): 12.4 upbm affinity estimate (log intensity, higher = more binding, comparable within an allelic series)
binding signal (PAX4 [37]): 11 upbm affinity estimate (log intensity, higher = more binding, comparable within an allelic series)
binding signal (ALX1 [38]): 12.4 upbm affinity estimate (log intensity, higher = more binding, comparable within an allelic series)
binding signal (ALX3 [39]): 8.68 upbm affinity estimate (log intensity, higher = more binding, comparable within an allelic series)
binding signal (PRRX1 [40]): 13.4 upbm affinity estimate (log intensity, higher = more binding, comparable within an allelic series)
binding signal (VAX1 [16]): 12.4 upbm affinity estimate (log intensity, higher = more binding, comparable within an allelic series)

AACAATAC
binding signal (HESX1 [41]): 7.27 upbm affinity estimate (log intensity, higher = more binding, comparable within an allelic series)
binding signal (HESX1 [42]): 7.3 upbm affinity estimate (log intensity, higher = more binding, comparable within an allelic series)
binding signal (HESX1 [34]): 7.19 upbm affinity estimate (log intensity, higher = more binding, comparable within an allelic series)
binding signal (PRRX1 [40]): 10.9 upbm affinity estimate (log intensity, higher = more binding, comparable within an allelic series)

CATTAGGG
binding signal (HESX1 [41]): 8.41 upbm affinity estimate (log intensity, higher = more binding, comparable within an allelic series)
binding signal (HESX1 [42]): 8.4 upbm affinity estimate (log intensity, higher = more binding, comparable within an allelic series)
binding signal (HESX1 [43]): 6.71 upbm affinity estimate (log intensity, higher = more binding, comparable within an allelic series)

ACTATAGA
binding signal (HESX1 [41]): 7.13 upbm affinity estimate (log intensity, higher = more binding, comparable within an allelic series)
binding signal (HESX1 [42]): 7.13 upbm affinity estimate (log intensity, higher = more binding, comparable within an allelic series)
binding signal (HESX1 [34]): 7.02 upbm affinity estimate (log intensity, higher = more binding, comparable within an allelic series)
